Results reported in the supplement of paper PMC10849652.
Of roughly 7,900 targets only a part is listed; those with a hit were picked by preference. About 0.6% of all pairs of compound and target were hits.

UniProt Q2M2Z5, sequence (Q2M2Z5 whole entry, looked up): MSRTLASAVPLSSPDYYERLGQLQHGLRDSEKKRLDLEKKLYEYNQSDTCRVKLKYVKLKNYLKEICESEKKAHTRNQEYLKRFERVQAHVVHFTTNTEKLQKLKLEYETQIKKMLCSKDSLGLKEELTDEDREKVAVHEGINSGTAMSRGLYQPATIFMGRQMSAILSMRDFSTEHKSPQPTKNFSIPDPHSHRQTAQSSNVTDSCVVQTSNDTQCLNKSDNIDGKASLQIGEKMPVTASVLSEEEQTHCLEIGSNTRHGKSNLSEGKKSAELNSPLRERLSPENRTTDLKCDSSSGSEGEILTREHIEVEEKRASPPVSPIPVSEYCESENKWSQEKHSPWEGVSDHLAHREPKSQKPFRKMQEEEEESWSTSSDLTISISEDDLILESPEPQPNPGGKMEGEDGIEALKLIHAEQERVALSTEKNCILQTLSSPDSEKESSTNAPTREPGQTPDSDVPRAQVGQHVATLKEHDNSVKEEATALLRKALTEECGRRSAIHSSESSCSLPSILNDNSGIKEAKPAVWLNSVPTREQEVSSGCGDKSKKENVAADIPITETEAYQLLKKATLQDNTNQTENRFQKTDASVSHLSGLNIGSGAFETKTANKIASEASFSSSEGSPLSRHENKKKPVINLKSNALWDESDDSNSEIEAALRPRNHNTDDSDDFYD
UniProt O95279, sequence (O95279 whole entry, looked up): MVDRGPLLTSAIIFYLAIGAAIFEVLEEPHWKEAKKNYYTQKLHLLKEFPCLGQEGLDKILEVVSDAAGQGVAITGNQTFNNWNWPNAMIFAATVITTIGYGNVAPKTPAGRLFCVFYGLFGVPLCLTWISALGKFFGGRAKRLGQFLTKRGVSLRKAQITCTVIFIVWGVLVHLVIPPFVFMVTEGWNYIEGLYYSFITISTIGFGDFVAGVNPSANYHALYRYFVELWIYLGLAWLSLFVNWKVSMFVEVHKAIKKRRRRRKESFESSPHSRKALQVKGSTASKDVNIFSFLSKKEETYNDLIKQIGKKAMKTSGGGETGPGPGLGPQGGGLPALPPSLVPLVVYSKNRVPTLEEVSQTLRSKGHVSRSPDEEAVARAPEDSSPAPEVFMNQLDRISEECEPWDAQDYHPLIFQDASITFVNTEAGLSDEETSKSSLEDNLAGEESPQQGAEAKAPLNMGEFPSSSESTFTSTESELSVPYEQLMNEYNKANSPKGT
UniProt P43361, sequence (P43361 whole entry, looked up): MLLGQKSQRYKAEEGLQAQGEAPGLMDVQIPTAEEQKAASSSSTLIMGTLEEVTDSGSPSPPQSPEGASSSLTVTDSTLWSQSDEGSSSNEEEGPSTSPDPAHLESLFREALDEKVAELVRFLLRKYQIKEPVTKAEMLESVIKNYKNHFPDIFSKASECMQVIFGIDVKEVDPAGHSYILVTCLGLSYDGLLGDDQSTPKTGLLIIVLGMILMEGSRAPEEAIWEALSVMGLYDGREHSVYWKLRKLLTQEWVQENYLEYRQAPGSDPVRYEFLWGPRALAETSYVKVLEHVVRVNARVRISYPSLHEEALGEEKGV
UniProt Q96LU5, sequence (Q96LU5 whole entry, looked up): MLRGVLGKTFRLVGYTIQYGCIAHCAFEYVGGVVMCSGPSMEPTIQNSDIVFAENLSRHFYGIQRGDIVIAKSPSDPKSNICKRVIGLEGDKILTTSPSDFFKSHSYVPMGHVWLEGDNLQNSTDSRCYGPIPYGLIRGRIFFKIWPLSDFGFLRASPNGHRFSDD
UniProt Q86UD3, sequence (Q86UD3 whole entry, looked up): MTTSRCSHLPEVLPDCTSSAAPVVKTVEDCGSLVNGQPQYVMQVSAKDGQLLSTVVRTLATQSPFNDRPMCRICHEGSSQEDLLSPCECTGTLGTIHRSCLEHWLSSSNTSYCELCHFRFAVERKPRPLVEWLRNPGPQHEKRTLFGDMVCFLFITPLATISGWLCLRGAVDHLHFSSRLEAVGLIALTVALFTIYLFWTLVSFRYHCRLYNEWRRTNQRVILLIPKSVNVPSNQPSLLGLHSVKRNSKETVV
UniProt Q96PV6, sequence (Q96PV6 whole entry, looked up): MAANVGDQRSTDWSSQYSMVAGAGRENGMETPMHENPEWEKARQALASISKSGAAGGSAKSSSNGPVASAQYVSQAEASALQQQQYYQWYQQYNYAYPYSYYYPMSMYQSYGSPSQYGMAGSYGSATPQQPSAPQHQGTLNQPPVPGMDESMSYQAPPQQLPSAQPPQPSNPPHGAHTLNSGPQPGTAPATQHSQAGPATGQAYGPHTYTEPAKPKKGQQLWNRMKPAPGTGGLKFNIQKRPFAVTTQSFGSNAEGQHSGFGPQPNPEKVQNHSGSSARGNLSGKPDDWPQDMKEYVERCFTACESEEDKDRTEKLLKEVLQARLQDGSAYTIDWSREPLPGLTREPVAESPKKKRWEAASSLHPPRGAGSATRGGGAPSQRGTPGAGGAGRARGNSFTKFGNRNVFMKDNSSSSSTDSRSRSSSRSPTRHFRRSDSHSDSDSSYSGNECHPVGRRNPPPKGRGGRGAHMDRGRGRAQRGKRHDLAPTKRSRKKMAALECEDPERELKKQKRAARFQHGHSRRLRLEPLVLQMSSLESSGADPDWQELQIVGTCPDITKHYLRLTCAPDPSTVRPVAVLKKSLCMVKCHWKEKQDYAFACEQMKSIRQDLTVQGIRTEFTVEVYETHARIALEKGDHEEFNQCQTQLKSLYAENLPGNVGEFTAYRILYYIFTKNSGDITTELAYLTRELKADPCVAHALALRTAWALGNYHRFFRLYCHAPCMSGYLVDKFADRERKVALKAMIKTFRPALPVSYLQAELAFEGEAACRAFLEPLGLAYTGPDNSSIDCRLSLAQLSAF
UniProt Q93074, sequence (Q93074 whole entry, looked up): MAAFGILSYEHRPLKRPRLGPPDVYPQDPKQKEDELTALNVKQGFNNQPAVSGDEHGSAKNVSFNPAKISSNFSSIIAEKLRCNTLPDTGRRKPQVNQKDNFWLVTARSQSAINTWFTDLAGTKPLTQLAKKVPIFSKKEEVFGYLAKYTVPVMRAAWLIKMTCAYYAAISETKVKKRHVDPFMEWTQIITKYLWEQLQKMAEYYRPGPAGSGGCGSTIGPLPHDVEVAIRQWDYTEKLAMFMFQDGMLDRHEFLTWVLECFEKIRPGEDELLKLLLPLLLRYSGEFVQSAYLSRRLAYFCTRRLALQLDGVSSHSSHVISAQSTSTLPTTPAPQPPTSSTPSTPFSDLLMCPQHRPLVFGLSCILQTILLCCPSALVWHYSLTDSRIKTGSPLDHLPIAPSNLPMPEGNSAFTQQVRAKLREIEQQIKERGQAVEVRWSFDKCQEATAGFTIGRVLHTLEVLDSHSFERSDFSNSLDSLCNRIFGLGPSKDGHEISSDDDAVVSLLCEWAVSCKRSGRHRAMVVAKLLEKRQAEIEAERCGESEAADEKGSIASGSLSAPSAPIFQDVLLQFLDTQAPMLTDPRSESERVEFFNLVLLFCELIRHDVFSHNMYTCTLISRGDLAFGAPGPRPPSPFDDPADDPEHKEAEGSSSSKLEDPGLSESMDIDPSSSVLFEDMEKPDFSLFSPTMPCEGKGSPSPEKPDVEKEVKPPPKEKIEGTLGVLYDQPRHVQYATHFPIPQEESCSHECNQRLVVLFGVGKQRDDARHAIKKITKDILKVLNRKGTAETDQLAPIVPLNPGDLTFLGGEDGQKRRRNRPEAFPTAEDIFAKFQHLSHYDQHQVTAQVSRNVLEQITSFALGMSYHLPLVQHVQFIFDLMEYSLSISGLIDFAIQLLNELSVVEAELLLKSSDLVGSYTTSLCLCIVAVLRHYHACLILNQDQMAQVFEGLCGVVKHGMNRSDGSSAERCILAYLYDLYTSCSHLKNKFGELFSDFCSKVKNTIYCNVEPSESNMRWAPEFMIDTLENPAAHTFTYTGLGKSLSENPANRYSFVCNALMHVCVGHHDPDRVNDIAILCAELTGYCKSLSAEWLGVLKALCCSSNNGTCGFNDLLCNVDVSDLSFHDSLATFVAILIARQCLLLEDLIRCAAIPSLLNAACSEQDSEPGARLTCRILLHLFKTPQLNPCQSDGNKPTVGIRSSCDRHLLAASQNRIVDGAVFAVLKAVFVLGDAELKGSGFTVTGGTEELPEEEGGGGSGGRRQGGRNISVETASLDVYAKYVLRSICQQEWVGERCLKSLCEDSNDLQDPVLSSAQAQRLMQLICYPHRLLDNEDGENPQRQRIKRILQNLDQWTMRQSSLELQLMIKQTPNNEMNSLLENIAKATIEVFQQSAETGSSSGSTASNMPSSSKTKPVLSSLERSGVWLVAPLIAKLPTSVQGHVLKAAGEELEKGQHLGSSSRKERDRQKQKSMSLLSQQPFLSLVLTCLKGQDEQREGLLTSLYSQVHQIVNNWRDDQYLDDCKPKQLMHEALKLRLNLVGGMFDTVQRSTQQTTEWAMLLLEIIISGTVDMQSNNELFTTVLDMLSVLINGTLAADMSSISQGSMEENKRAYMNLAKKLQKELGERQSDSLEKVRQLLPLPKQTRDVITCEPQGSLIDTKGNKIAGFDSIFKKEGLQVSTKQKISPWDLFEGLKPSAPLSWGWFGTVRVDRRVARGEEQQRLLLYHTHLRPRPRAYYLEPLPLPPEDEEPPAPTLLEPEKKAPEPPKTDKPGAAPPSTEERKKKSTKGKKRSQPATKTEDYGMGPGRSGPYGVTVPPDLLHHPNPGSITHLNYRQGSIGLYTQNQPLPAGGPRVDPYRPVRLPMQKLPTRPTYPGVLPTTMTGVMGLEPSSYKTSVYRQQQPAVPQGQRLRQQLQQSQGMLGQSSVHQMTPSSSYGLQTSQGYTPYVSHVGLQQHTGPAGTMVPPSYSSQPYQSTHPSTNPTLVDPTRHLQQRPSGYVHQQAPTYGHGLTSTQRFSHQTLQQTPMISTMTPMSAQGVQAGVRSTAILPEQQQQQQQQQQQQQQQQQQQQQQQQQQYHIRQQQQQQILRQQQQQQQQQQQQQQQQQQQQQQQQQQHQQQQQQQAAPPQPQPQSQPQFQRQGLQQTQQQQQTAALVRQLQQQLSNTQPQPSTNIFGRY

What follows are targets tested with CC[C@@H]1C(=O)N(C)c2cnc(Nc3ccc(C(=O)NC4CCN(C)CC4)cc3OC)nc2N1C1CCCC1 (assay: log2 fold change, soluble protein after heating vs DMSO (PISA); higher = thermal stabilisation; K562 cells, 10 uM, 30 min; active = over 0.2 and 3.5 SD of the protein, either way, in both replicates (recomputed)).
How it was run: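 Soluble protein was defined as the supernatant after 21,000xg for 90 min. It came from K562 cells at 2×10^6 cells/mL given 10 μM compound for 30 min, heated in aliquots for 3 min across 48°C-58°C, pooled, and extracted in PBS with 0.5% NP-40 at 4°C, and was quantified by TMTpro 16plex LC-MS/MS with equalised channel sums. Thermal stability against control samples, from duplicates, is reported as log2 fold change.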
For MAPK14 (UniProt Q16539), the log2 fold change was -0.065 (inactive).
MAP4K2 (UniProt Q12851) was tested, and the log2 fold change was -0.044 (inactive).
ITM2B (UniProt Q9Y287) was tested, and the log2 fold change was -0.022 (inactive).
METAP1D (UniProt Q6UB28) was tested, and the log2 fold change was 0.031 (inactive).
IL27RA (UniProt Q6UWB1) was tested, and the log2 fold change was -0.12 (inactive).
For LPGAT1 (UniProt Q92604), the log2 fold change was -0.206 (inactive).
In the case of MED12 isoform 2 (UniProt Q93074), the log2 fold change is reported as -0.055 (inactive).
With KMT2C isoform 3 (UniProt Q8NEZ4) the log2 fold change was -0.908 (active).
In the case of LUM (UniProt P51884), the log2 fold change is reported as 0.076 (inactive).
In the case of ITPRID2 (UniProt P28290), the log2 fold change is reported as 0.01 (inactive).
LRBA, A0A494BZW2 was tested, and the log2 fold change was -0.04 (inactive).
With IMMP1L (UniProt Q96LU5) the log2 fold change was -0.012 (inactive).
In the case of KIF3B (UniProt O15066), the log2 fold change is reported as 0.156 (inactive).
With MED8 isoform 2 (UniProt Q96G25) the log2 fold change was 0.027 (inactive).
In the case of MFSD8 (UniProt Q8NHS3), the log2 fold change is reported as -0.016 (inactive).
For MED22 (UniProt Q15528), the log2 fold change was 0.133 (inactive).
For MARK2 (UniProt E9PC69), the log2 fold change was 0.044 (inactive).
With ILF3 (UniProt Q12906) the log2 fold change was 0.222 (inactive).
ING5 (UniProt Q8WYH8) was tested, and the log2 fold change was -0.561 (active).
MCM10 (UniProt Q7L590) was tested, and the log2 fold change was -0.074 (inactive).
For MBLAC1 (UniProt A4D2B0), the log2 fold change was 0.112 (inactive).
In the case of MAGEA8 (UniProt P43361), the log2 fold change is reported as -0.096 (inactive).
With KIZ (UniProt Q2M2Z5) the log2 fold change was 0.104 (inactive).
MAP4K4 isoform 6 (UniProt O95819) was tested, and the log2 fold change was -0.241 (inactive).
MELK (UniProt Q14680) was tested, and the log2 fold change was -0.429 (inactive).
With KCNK5 (UniProt O95279) the log2 fold change was -0.042 (inactive).
MAN2B2 (UniProt Q9Y2E5) was tested, and the log2 fold change was -0.445 (active).
In the case of MFSD11 (UniProt O43934), the log2 fold change is reported as -0.244 (inactive).
With LENG8 (UniProt Q96PV6) the log2 fold change was -0.029 (inactive).
LRFN1 (UniProt Q9P244) was tested, and the log2 fold change was -0.015 (inactive).
With MASTL (UniProt Q96GX5) the log2 fold change was -0.02 (inactive).
With MCOLN3 (UniProt Q8TDD5) the log2 fold change was 0.094 (inactive).
For IP6K1 (UniProt Q92551), the log2 fold change was 0.127 (inactive).
For MARCHF3 (UniProt Q86UD3), the log2 fold change was 0.116 (inactive).
With MED25 isoform 3 (UniProt Q71SY5) the log2 fold change was 0.057 (inactive).
For KXD1 (UniProt Q9BQD3), the log2 fold change was -0.154 (inactive).
MED17 (UniProt Q9NVC6) was tested, and the log2 fold change was -0.011 (inactive).
In the case of MAP4 isoform 5 (UniProt P27816), the log2 fold change is reported as -0.001 (inactive).
For ILRUN (UniProt Q9H6K1), the log2 fold change was -0.079 (inactive).
